Values joined by “and” are separate entries in the source; they are usually repeats but may differ in a detail not shown here. Equal values may be shown once. Hit rate of the full screen: of about 5,500 compounds, about 2,000 (36%) were called active. Another 18% or so got no clear call; they are omitted. Cut-off read from the data, not from the text of the source: active = normalized growth mostly below about 0.91 (no sharp cut-off); inconclusive = no clear call, values can overlap the other calls; inactive = mostly above about 0.92. Some of the results follow.
Experiment: chemical genetic growth profiling, strain panel (AID 1159580);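 note: tested at 20 µM; growth read once vehicle control cultures reached saturation at 30 °C; 1 = growth at the plate median or of vehicle wells; lower values mean less growth of the strain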
Conditions: S. cerevisiae deletion strains, growth OD

Measured: normalized growth

COc1c(O)cc2c(c1O)[C@H]1O[C@H](CO)[C@@H](O)[C@H](O)[C@@H]1OC2=O
inactive: locus YAL021C, strain ccr4, hits give low values 1.03 | locus YAL026C, strain drs2, hits give low values 1.02 | locus YAL030W, strain snc1, hits give low values 1.02 | locus YBL061C, strain skt5, hits give low values 1.03 | locus YBR009C, strain hhf1, hits give low values 1.02 | locus YBR021W, strain FUR4, hits give low values 0.961 | locus YBR023C, strain chs3, hits give low values 1.03 | locus YBR171W, strain sec66, hits give low values 1.02 | locus YBR229C, strain ROT2, hits give low values 0.993 | locus YBR231C, strain swc5, hits give low values 1.02 | locus YBR279W, strain paf1, hits give low values 1.02 | locus YCL011C, strain gbp2, hits give low values 1.02 | locus YCL016C, strain dcc1, hits give low values 1.04 | locus YCL029C, strain bik1, hits give low values 0.998 | locus YCL061C, strain MRC1, hits give low values 1.02 | locus YCL069W, strain vba3, hits give low values 1.02 | locus YCR088W, strain abp1, hits give low values 1.02 | locus YDL005C, strain med2, hits give low values 1.03 | locus YDL035C, strain GPR1, hits give low values 1.02 | locus YDL040C, strain nat1, hits give low values 1.02 | locus YDL074C, strain BRE1, hits give low values 0.992 | locus YDL101C, strain DUN1, hits give low values 0.985 | locus YDL185W, strain tfp1, hits give low values 1.02 | locus YDL192W, strain arf1, hits give low values 0.983 | locus YDR001C, strain nth1, hits give low values 1.02 | locus YDR069C, strain doa4, hits give low values 1.03 | locus YDR101C, strain arx1, hits give low values 1.01 | locus YDR137W, strain rgp1, hits give low values 1.05 | locus YDR150W, strain NUM1, hits give low values 0.98 | locus YDR159W, strain sac3, hits give low values 1 | locus YDR162C, strain NBP2, hits give low values 0.988 | locus YDR195W, strain ref2 1 | locus YDR297W, strain sur2, hits give low values 1.02 | locus YDR318W, strain mcm21, hits give low values 1.01 | locus YDR334W, strain swr1, hits give low values 1.02 | locus YDR335W, strain msn5, hits give low values 1.02 | locus YDR388W, hits give low values 0.996 | locus YDR392W, strain spt3, hits give low values 0.966 | locus YDR502C, strain sam2, hits give low values 1 | locus YEL003W, strain gim4, hits give low values 1.02 | locus YEL037C, strain rad23, hits give low values 1.02 | locus YEL061C, strain CIN8 (second series), hits give low values 1.02 | locus YEL061C, strain CIN8, hits give low values 0.962 | locus YER015W, strain faa2, hits give low values 1.01 | locus YER016W, strain bim1, hits give low values 1.02 | locus YER110C, hits give low values 1.01 | locus YER111C, strain swi4, hits give low values 1.01 | locus YER155C, strain BEM2 (second series), hits give low values 1 | locus YER155C, strain BEM2, hits give low values 0.996 | locus YER167W, strain BCK2, hits give low values 0.973 | locus YFR010W, strain ubp6, hits give low values 1.02 | locus YGL078C, strain dbp3, hits give low values 1.03 | locus YGL086W, strain mad1, hits give low values 0.991 | locus YGL167C, strain pmr1, hits give low values 1.02 | locus YGL173C, strain kem1, hits give low values 1.01 | locus YGL227W, strain vid30, hits give low values 1.02 | locus YGL240W, strain doc1, hits give low values 1.01 | locus YGL248W, strain PDE1, hits give low values 1 | locus YGL253W, strain hxk2, hits give low values 1.02 | locus YGR135W, strain pre9, hits give low values 0.995 | locus YGR252W, strain gcn5, hits give low values 0.991 | locus YHR013C, strain ard1, hits give low values 1.02 | locus YHR027C, strain rpn1, hits give low values 1.01 | locus YHR030C, strain SLT2, hits give low values 1.01 and 0.959 | locus YHR079C, strain IRE1 (second series), hits give low values 1.01 | locus YHR079C, strain IRE1, hits give low values 0.987 | locus YHR094C, strain hxt1, hits give low values 0.996 | locus YHR129C, strain ARP1, hits give low values 0.988 | locus YHR142W, strain chs7, hits give low values 1.05 | locus YHR200W, strain rpn10, hits give low values 1 | locus YIL066C, strain RNR3, hits give low values 0.986 | locus YIL073C, strain SPO22, hits give low values 1.05 | locus YIL125W, strain kgd1, hits give low values 1.01 | locus YIR030C, strain dcg1, hits give low values 1 | locus YJL092W, strain hpr5, hits give low values 1.02 | locus YJL095W, strain BCK1 (second series), hits give low values 1.03 | locus YJL095W, strain BCK1, hits give low values 0.811 and 0.98 | locus YJL115W, strain asf1, hits give low values 1.01 | locus YJL129C, strain trk1, hits give low values 1.04 | locus YJL134W, strain LCB3, hits give low values 0.998 | locus YJL154C, strain vps35, hits give low values 1.01 | locus YJL164C, strain tpk1, hits give low values 1.02 | locus YJL166W, strain qcr8, hits give low values 1.03 | locus YJL168C, strain set2, hits give low values 1 | locus YJL187C, strain SWE1 (second series), hits give low values 0.969 | locus YJL187C, strain SWE1, hits give low values 1.03 | locus YJR043C, strain POL32, hits give low values 0.997 | locus YJR066W, strain TOR1, hits give low values 0.934 | locus YJR075W, strain HOC1, hits give low values 1

— PubChem BioAssay AID1159580 (chemical genetic matrix, 2015)
